The list is not random: actives were taken first. Their share in the collection is about 3.5%.
FBW7 activator: activators of human E3 ligase FBW7; hit rate 0.13% among 650,000; Q969H0; AlphaScreen FBW7–phospho-cyclin E peptide binding, activator screen; normalized activity (activation), % at 26.1 µM; in the data active = normalized activity above about 1.9%;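 also: purified mutant Fbw7 with reduced substrate affinity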
GPR151 activ: activators of human GPR151; AID 1508602; PathHunter beta-arrestin GPR151 cells, luminescence; activation, % at 11.2 µM; hit rate 1% among 650,000; in the data active = activation above about 4.9%;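 also: 0% = median of compound wells and 100% = cells with positive control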
TEAD-YAP inh: TEAD-YAP interaction inhibition | hit rate 1.4% among 640,000 | inhibition, % at 9.12 µM | HEK-TIYL cells, TEAD-Gal4/YAP UAS-luciferase luminescence | AID 1259422; in the data active = inhibition above about 32%;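 also: 0% = median of test compound wells and 100% = reference inhibitor wells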
MITF primary: inhibitors of human MITF. AlphaScreen MITF homodimerization, bead proximity signal. inhibition, % at 2.6 µM. O75030. hit rate 0.91% among 650,000; in the data active = inhibition above about 50%;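 also: 0% = vehicle wells with protein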
Target sequence (O75030 whole entry, looked up): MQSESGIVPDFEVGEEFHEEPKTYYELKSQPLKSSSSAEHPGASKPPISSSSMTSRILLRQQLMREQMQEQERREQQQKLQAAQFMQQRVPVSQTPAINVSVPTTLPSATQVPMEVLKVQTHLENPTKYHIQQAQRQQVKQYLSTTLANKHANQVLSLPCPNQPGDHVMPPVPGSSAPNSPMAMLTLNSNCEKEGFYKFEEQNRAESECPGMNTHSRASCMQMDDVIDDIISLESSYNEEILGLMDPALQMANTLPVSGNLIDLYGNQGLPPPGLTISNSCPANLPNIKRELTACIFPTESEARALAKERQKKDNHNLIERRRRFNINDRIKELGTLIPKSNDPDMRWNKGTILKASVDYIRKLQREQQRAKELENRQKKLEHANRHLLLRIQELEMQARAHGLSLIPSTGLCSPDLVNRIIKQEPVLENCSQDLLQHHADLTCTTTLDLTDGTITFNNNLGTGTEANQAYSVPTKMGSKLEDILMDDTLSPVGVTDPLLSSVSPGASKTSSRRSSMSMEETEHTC
Active calls of the source: *.

SMILES	FBW7 activator	GPR151 activ	TEAD-YAP inh	MITF primary
CC(=O)Nc1cc(OC(C)=O)c2nonc2c1OC(C)=O	-2	-5	99*	39
CN1CC[C@H](Oc2ccnc(C(=O)Nc3ccc4[nH]ncc4c3)c2)C1	1	1	17	12
O=C(NCc1ccccc1)c1ccnc(-c2cccs2)c1	0	-1	-5	31
CNC(=O)c1ccccc1Nc1cc(Nc2ccc3[nH]c(=O)oc3c2)ncc1C(F)(F)F	0	1	33*	11
COc1ccc(C2C3=C(Nc4[nH]c(=O)[nH]c(=O)c42)c2ccccc2C3=O)cc1 (stereo not drawn)	0	-2	56*	21
Cc1nonc1C(=O)N/N=C/c1ccc(O)cc1O	-1	-8	4	82*
COc1ccc(NC(=O)CSc2ncn[nH]2)cc1	0	-3	2	-28
COCCNCCOc1ccc(C)cc1Cl	0	1	-2	34
CCOc1ccc(Br)cc1C1C2=C(CCCC2=O)N(CC(=O)O)C2=C1C(=O)CCC2	1.9*	0	4	-12
CCC(O)C1CCN(C(=O)c2cc(COc3ccc4ncccc4c3)on2)CC1 (stereo not drawn)	0	1	50*	-2
CCOC(=O)C1CCCN(C(=S)Nc2ccccc2OC)C1 (stereo not drawn)	1	-1	2	18
Cc1ccc2nc(C)c(C(=O)NN=C3CCCCCC3)n2c1	0	1	58*	-5
CN(C)c1ccc(/C=C(\C#N)c2ccccn2)cc1	0	-10	91*	13
O=C(NNC(=O)c1cccnc1SCc1cccc([N+](=O)[O-])c1)c1ccccn1	-1	-1	39*	24
O=C(Nc1cc2ccccc2oc1=O)c1ccccc1	0	-8	54*	14
Cc1ccc(/C(O)=C2\C(=O)C(=O)N(c3nnc(C)s3)C2c2ccccc2F)cc1 (stereo not drawn)	0	-1	11	0
O=C(NC1CCN(Cc2ccccc2)CC1)c1ccc(Cn2nnc3ccccc3c2=O)cc1	0	-1	35*	4
O=C(O)c1cccc(NC(=O)c2cc3ccccc3o2)c1	0	3	39*	1
O=C(Nc1cc(Cl)ccc1Cl)c1cc2nc(-c3ccc4c(c3)OCO4)cc(C(F)(F)F)n2n1	1	-1	7	16
COc1ccc(NC(=O)/C(C#N)=C/c2ccccc2OC(C)C)cc1	0	3	51*	2
CCC(=O)NC(c1ccc([N+](=O)[O-])cc1)c1ccc2cccnc2c1O (stereo not drawn)	0	0	85*	-19
Fc1cc(-c2nc(Nc3ccc(-n4cnc(-c5ccccn5)n4)cc3)ncc2F)cc(N2CCOCC2)c1	0	0	58*	14
COc1ccc(C2CC(c3c(O)cc(C)oc3=O)=NCCS2)c(OC)c1 (stereo not drawn)	0	0	42*	-2
CN(C1=C(N2CCOCC2)C(=O)c2ccccc2C1=O)c1ccccc1	-1	1	14	51*
Cc1ccc(NC(=O)OCC2CCCN3CCCCC23)cc1 (stereo not drawn)	0	-1	-22	10
SMILES	FBW7 activator	GPR151 activ	TEAD-YAP inh	MITF primary
COc1ccc(C(=O)N2CCN(Cc3ccc(OC)c(OC)c3)CC2)cc1	0	-2	-6	25
COCCn1nnnc1CN(Cc1cccs1)Cc1cc2ccc(C)c(C)c2[nH]c1=O	0	1	-7	15
O=C1CN(S(=O)(=O)c2ccc(Br)cc2)c2ccccc2N1	0	0	-2	-7
COc1cc(/C=C2/N=C(c3ccc(Cl)cc3)OC2=O)cc(Br)c1OC(C)=O	0	-1	2	9
Cc1cc(C(=O)COC(=O)c2cccs2)c(C)n1Cc1cccs1	0	-1	53*	14
Cc1ccc(OCC(=O)Nc2nnc(C)s2)c(C(C)(C)C)c1	0	1	-6	2
CCc1ccc(S(=O)(=O)Nc2cc3c4c(oc3c3ccccc23)CCC(C(C)(C)CC)C4)cc1 (stereo not drawn)	1	2	5	14
O=C(CSc1nc(NC2CCCCC2)c2ccccc2n1)N1CCN(c2ccccc2)CC1	0	1	2	-5
COc1ccc(-c2nnc(Sc3ccc([N+](=O)[O-])cn3)n2-c2ccccc2)cc1OC	0	-2	55*	15
Nn1c(SCc2ccc(C(=O)O)cc2)nnc1-c1ccccn1	-1	1	7	-1
CC1C(O)=C(c2nc3ccccc3[nH]2)c2nc(=O)c3ccccc3n21 (stereo not drawn)	-1	-1	54*	17
O=C(O)c1nccnc1-c1nc2ccccc2s1	0	-1	-15	14
NC(=O)c1ccccc1Nc1cc(NC(=O)Cc2ccc([N+](=O)[O-])cc2)ncc1C(F)(F)F	0	1	96*	2
OC1CCN(Cc2ccccc2C(F)(F)F)CC1	0	1	6	40
O=C(c1ccc(S(=O)(=O)c2ccc(Br)cc2)c([N+](=O)[O-])c1)N1CCN(c2ccc(F)cc2)CC1	0	1	11	-12
Cc1cc(/C=C(\C#N)C(=O)N2CCOCC2)c(C)n1C1CCCC1	0	-3	32*	6
c1csc(-c2cnc3ccc(NC4CCOCC4)nn23)c1	0	-1	47*	-8
O=C(/C=C/c1ccc(Br)cc1)N1CCOCC1	0	3	-25	7
Cc1cc(Br)c(S(=O)(=O)N2CCCCC2)cc1C	0	-1	1	12
Cc1ccc(S(=O)(=O)NCc2ccccc2)cc1C	0	2	-2	8
N=C1S/C(=C\c2cccc(F)c2)C(=O)N1c1ccc(F)cc1	-1	0	6	1
Cc1ccc(N2C(=O)CC(Sc3nnc(C)s3)C2=O)cc1 (stereo not drawn)	0	0	-7	0
COc1ccc(NS(=O)(=O)c2ccc3c(c2)OC(C)CN3C(C)=O)cc1OC (stereo not drawn)	0	-2	40*	5
Cc1ccc(-c2csc(/C(C#N)=C\Nc3ccc(S(N)(=O)=O)cc3)n2)cc1	2.7*	2	9	6
COC(=O)c1cnn(C(=O)c2ccncc2)c1N	0	-2	0	-3
SMILES	FBW7 activator	GPR151 activ	TEAD-YAP inh	MITF primary
COc1cccc(C(=O)NNC(=O)c2ccc3c(=O)n4c(nc3c2)CCCCC4)c1	0	0	-13	-4
O=C(Nc1cccc(C(F)(F)F)c1)c1ccc([N+](=O)[O-])o1	0	0	36*	12
Cc1ccc(/C=N/NC(=O)c2ccccc2O)c(O)c1	0	0	25	9
Cc1ccc2c(CSc3n[nH]c(N)n3)cc(=O)oc2c1	0	-1	5	-2
O=C(Nc1ccc2c(c1)OCCO2)c1ccccc1F	0	-7	41*	8
O=S(=O)(NCC1COC2(CCCC2)O1)c1ccc(Cl)s1 (stereo not drawn)	0	-2	8	-4
Cc1cc(C)cc(-n2c(C)cc(/C=C3/C(=N)N4C=CSC4=NC3=O)c2C)c1	0	0	21	8
CCOC(=O)c1[nH]c(/C=N/NC(=O)c2ccncc2)c(C(=O)OCC)c1C	0	0	60*	-15

High-throughput results from PubChem.
